What was measured:
Experiment in all cases: PBM binding z-score (relative to random genomic background probes); higher = stronger binding; sequences stand for … in GC…GCGATTGACAGCGTAGAATGAAGG
[1] = system: FXR:RXRa (NR concentration 270 nM, RXRa partner concentration 90 nM)
Procedure, shortened: (§1)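 Random background probes are the reference for binding z-scores. These scores derive from regression-normalized fluorescence on custom Agilent 4×180K protein-binding microarrays incubated 1 h with ligand-free nuclear receptor dimers. Binding was detected with antibodies against each partner (one per run).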

[2] = system: LXRa:RXRa (NR concentration 270 nM, RXRa partner concentration 90 nM)
Procedure, shortened: as §1

[3] = system: LXRa homodimer (NR concentration 270 nM)
Procedure, shortened: as §1

[4] = system: LXRb:RXRa (NR concentration 270 nM, RXRa partner concentration 90 nM)
Procedure, shortened: as §1

[5] = system: LXRb homodimer (NR concentration 270 nM)
Procedure, shortened: as §1

[6] = system: PPARa:RXRa (NR concentration 270 nM, RXRa partner concentration 90 nM)
Procedure, shortened: as §1

[7] = system: PPARg:RXRa (NR concentration 180 nM, RXRa partner concentration 90 nM)
Procedure, shortened: as §1

[8] = system: PPARg:RXRa 270nM:90nM, anti-RXR (NR concentration 270 nM, RXRa partner concentration 90 nM)
Procedure, shortened: as §1

[9] = system: PPARg:RXRa 30nM:10nM, anti-RXR (NR concentration 30 nM, RXRa partner concentration 10 nM)
Procedure, shortened: as §1

[10] = system: PPARg:RXRa 90nM:30nM, anti-RXR (NR concentration 90 nM, RXRa partner concentration 30 nM)
Procedure, shortened: as §1

CCTGCTAGGTCATGGTCAGCAAATCTACAGTATG
PBM binding z-score [1]: 3.65 | PBM binding z-score [2]: 2.33 | PBM binding z-score [3]: 0.105 | PBM binding z-score [4]: 1.71 | PBM binding z-score [5]: -0.273 | PBM binding z-score [6]: 3.53 | PBM binding z-score [7]: 2.37 | PBM binding z-score [8]: 2.74 | PBM binding z-score [9]: 0.551 | PBM binding z-score [10]: 1.8

CAGACTAGGTCAAGGTCAAAGTCGGTTTGTGCCA
PBM binding z-score [1]: 6.13 | PBM binding z-score [2]: 5.42 | PBM binding z-score [3]: 3.5 | PBM binding z-score [4]: 4.36 | PBM binding z-score [5]: 0.864 | PBM binding z-score [6]: 5.62 | PBM binding z-score [7]: 7.72 | PBM binding z-score [8]: 7.03 | PBM binding z-score [9]: 5.17 | PBM binding z-score [10]: 6.78

TCGTATAGGTAAAGGTGAAAGTCGAACGATATGA
PBM binding z-score [1]: 1.05 | PBM binding z-score [2]: 1.45 | PBM binding z-score [3]: 0.11 | PBM binding z-score [4]: 1.11 | PBM binding z-score [5]: -0.167 | PBM binding z-score [6]: 2.87 | PBM binding z-score [7]: 2.34 | PBM binding z-score [8]: 3.99 | PBM binding z-score [9]: 3.45 | PBM binding z-score [10]: 3.86

TGTCAAAGTACAAAGGTAACGTAAGTATCCACAC
PBM binding z-score [1]: 0.237 | PBM binding z-score [2]: 0.465 | PBM binding z-score [3]: -0.185 | PBM binding z-score [4]: 0.542 | PBM binding z-score [5]: -0.294 | PBM binding z-score [6]: 1.67 | PBM binding z-score [7]: 3.64 | PBM binding z-score [8]: 4.32 | PBM binding z-score [9]: 1.97 | PBM binding z-score [10]: 3.96

ATCTCTAGGTAACAGTTCAGTGAATCCCGAGGAT
PBM binding z-score [1]: 0.279 | PBM binding z-score [2]: 0.179 | PBM binding z-score [3]: 0.588 | PBM binding z-score [4]: 0.193 | PBM binding z-score [5]: 0.937 | PBM binding z-score [6]: 2.24 | PBM binding z-score [7]: 3.39 | PBM binding z-score [8]: 4.74 | PBM binding z-score [9]: 3.06 | PBM binding z-score [10]: 4.55

CAAACTGGGTCACGAAAGGTCAAAGTCGAATGAC
PBM binding z-score [1]: 7.32 | PBM binding z-score [2]: 8.03 | PBM binding z-score [3]: 6.63 | PBM binding z-score [4]: 7.01 | PBM binding z-score [5]: 2.08 | PBM binding z-score [6]: 6.6 | PBM binding z-score [7]: 10.5 | PBM binding z-score [8]: 8.52 | PBM binding z-score [9]: 6.44 | PBM binding z-score [10]: 8.43

TCGAGTAGGTTACCCATGGGGCATTCAGCTTTCT
PBM binding z-score [1]: 0.292 | PBM binding z-score [2]: 1.66 | PBM binding z-score [3]: -0.443 | PBM binding z-score [4]: 0.752 | PBM binding z-score [5]: -0.79 | PBM binding z-score [6]: 1.09 | PBM binding z-score [7]: 0.462 | PBM binding z-score [8]: 1.36 | PBM binding z-score [9]: 1.23 | PBM binding z-score [10]: 1.18

GGAAAGAGGGCAAAGTTGATAGCATCTGTCGACG
PBM binding z-score [1]: 2.04 | PBM binding z-score [2]: 1.94 | PBM binding z-score [3]: 0.254 | PBM binding z-score [4]: 1.64 | PBM binding z-score [5]: 0.832 | PBM binding z-score [6]: 4.24 | PBM binding z-score [7]: 6.06 | PBM binding z-score [8]: 6.9 | PBM binding z-score [9]: 5.92 | PBM binding z-score [10]: 7.29

TTACCAAGGTGAAAGGTCGTTGTTGCACGCCTTG
PBM binding z-score [1]: 3.74 | PBM binding z-score [2]: 3.17 | PBM binding z-score [3]: 0.187 | PBM binding z-score [4]: 3.12 | PBM binding z-score [5]: -0.415 | PBM binding z-score [6]: 5.29 | PBM binding z-score [7]: 8.39 | PBM binding z-score [8]: 7.47 | PBM binding z-score [9]: 6.57 | PBM binding z-score [10]: 8.04

TATACAGGGTCAAAGGCCAGAGTCCGAATGTCGA
PBM binding z-score [1]: 6.58 | PBM binding z-score [2]: 6.06 | PBM binding z-score [3]: 2.35 | PBM binding z-score [4]: 4.71 | PBM binding z-score [5]: 2.55 | PBM binding z-score [6]: 5.85 | PBM binding z-score [7]: 7.34 | PBM binding z-score [8]: 7.02 | PBM binding z-score [9]: 4.84 | PBM binding z-score [10]: 6.68

GCTTTTAGTTGAAAGGGCAACCGAATGATTCTCG
PBM binding z-score [1]: 0.288 | PBM binding z-score [2]: 0.561 | PBM binding z-score [3]: -0.0833 | PBM binding z-score [4]: 0.53 | PBM binding z-score [5]: 0.106 | PBM binding z-score [6]: 2.2 | PBM binding z-score [7]: 2.24 | PBM binding z-score [8]: 4.03 | PBM binding z-score [9]: 1.85 | PBM binding z-score [10]: 3.97

CCTATTAGTTGACCAGAAGGGCAACCGAAGCTCG
PBM binding z-score [1]: 0.545 | PBM binding z-score [2]: 0.559 | PBM binding z-score [3]: 0.36 | PBM binding z-score [4]: 0.332 | PBM binding z-score [5]: 0.735 | PBM binding z-score [6]: 0.431 | PBM binding z-score [7]: 0.395 | PBM binding z-score [8]: 0.467 | PBM binding z-score [9]: -0.116 | PBM binding z-score [10]: 0.177

TCGAGTAGGTTACCAAAGGGGCATTCAGCTTTCT
PBM binding z-score [1]: 0.363 | PBM binding z-score [2]: 3.05 | PBM binding z-score [3]: -0.577 | PBM binding z-score [4]: 1.61 | PBM binding z-score [5]: -0.557 | PBM binding z-score [6]: 1.41 | PBM binding z-score [7]: 0.576 | PBM binding z-score [8]: 1.33 | PBM binding z-score [9]: 0.963 | PBM binding z-score [10]: 1.22

TCTAGCACGCCAGAGGGTCACTCAAGAGGTACGG
PBM binding z-score [1]: 1.04 | PBM binding z-score [2]: 1.11 | PBM binding z-score [3]: -0.323 | PBM binding z-score [4]: 0.821 | PBM binding z-score [5]: -0.814 | PBM binding z-score [6]: 2.01 | PBM binding z-score [7]: 0.836 | PBM binding z-score [8]: 1.13 | PBM binding z-score [9]: 1.71 | PBM binding z-score [10]: 1.2

ACAGACAGGTGATGAACGTAACTCAGGCTATCAT
PBM binding z-score [1]: -0.0915 | PBM binding z-score [2]: -0.174 | PBM binding z-score [3]: 0.0611 | PBM binding z-score [4]: -0.231 | PBM binding z-score [5]: -0.49 | PBM binding z-score [6]: -0.156 | PBM binding z-score [7]: 0.922 | PBM binding z-score [8]: -0.0111 | PBM binding z-score [9]: 0.477 | PBM binding z-score [10]: -0.194

CCGACTGGGGCAAGATTACCATAACGCACAGCCA
PBM binding z-score [1]: -0.454 | PBM binding z-score [2]: -0.432 | PBM binding z-score [3]: -0.473 | PBM binding z-score [4]: -0.425 | PBM binding z-score [5]: -1.17 | PBM binding z-score [6]: -0.0466 | PBM binding z-score [7]: 1.17 | PBM binding z-score [8]: 0.422 | PBM binding z-score [9]: -0.715 | PBM binding z-score [10]: -0.513

GTACCAAGGTTAATAGGTCGTTGATGAGTAGGCG
PBM binding z-score [1]: 2.13 | PBM binding z-score [2]: 1.67 | PBM binding z-score [3]: 0.289 | PBM binding z-score [4]: 1.34 | PBM binding z-score [5]: -0.213 | PBM binding z-score [6]: 3.18 | PBM binding z-score [7]: 3 | PBM binding z-score [8]: 3.43 | PBM binding z-score [9]: 1.01 | PBM binding z-score [10]: 2.5

ATACCATGGTGATCGTGAGGTCGTTGATACTAAC
PBM binding z-score [1]: 0.952 | PBM binding z-score [2]: 0.604 | PBM binding z-score [3]: 0.284 | PBM binding z-score [4]: 1.08 | PBM binding z-score [5]: -0.16 | PBM binding z-score [6]: 0.884 | PBM binding z-score [7]: 0.301 | PBM binding z-score [8]: -0.0472 | PBM binding z-score [9]: 0.115 | PBM binding z-score [10]: 0.0761

CTCGAAAGATCGTGCTCAGGTGAGTATACCAAAC
PBM binding z-score [1]: -0.102 | PBM binding z-score [2]: -0.388 | PBM binding z-score [3]: -0.396 | PBM binding z-score [4]: -0.276 | PBM binding z-score [5]: -0.402 | PBM binding z-score [6]: -0.384 | PBM binding z-score [7]: -0.161 | PBM binding z-score [8]: -0.399 | PBM binding z-score [9]: -0.236 | PBM binding z-score [10]: -0.424

TCTAATAGTTGATTAGGGCAACCGAAACAGCGGA
PBM binding z-score [1]: -0.0644 | PBM binding z-score [2]: 0.461 | PBM binding z-score [3]: -0.078 | PBM binding z-score [4]: 0.136 | PBM binding z-score [5]: -0.225 | PBM binding z-score [6]: 1.23 | PBM binding z-score [7]: 0.375 | PBM binding z-score [8]: 1.85 | PBM binding z-score [9]: 3.3 | PBM binding z-score [10]: 2.53

CGTCAAAGTTCAAGTAAGGTAACGTAAAGCACGC
PBM binding z-score [1]: 6.99 | PBM binding z-score [2]: 6.43 | PBM binding z-score [3]: 4.16 | PBM binding z-score [4]: 4.1 | PBM binding z-score [5]: 1.85 | PBM binding z-score [6]: 5.15 | PBM binding z-score [7]: 5.02 | PBM binding z-score [8]: 5.63 | PBM binding z-score [9]: 2.56 | PBM binding z-score [10]: 4.25

AACACAGGGTCACTAGGCCAGAGTAGGTACGAAT
PBM binding z-score [1]: 6.27 | PBM binding z-score [2]: 4.48 | PBM binding z-score [3]: 0.354 | PBM binding z-score [4]: 3.63 | PBM binding z-score [5]: 0.661 | PBM binding z-score [6]: 5.75 | PBM binding z-score [7]: 7.72 | PBM binding z-score [8]: 6.51 | PBM binding z-score [9]: 2.84 | PBM binding z-score [10]: 5.42

CGTTCAAGGTCAATGCTAGGTCAGTGAAAGCATT
PBM binding z-score [1]: 7.47 | PBM binding z-score [2]: 5.78 | PBM binding z-score [3]: 2.89 | PBM binding z-score [4]: 4.36 | PBM binding z-score [5]: 1.24 | PBM binding z-score [6]: 5.27 | PBM binding z-score [7]: 4.81 | PBM binding z-score [8]: 5.15 | PBM binding z-score [9]: 1.88 | PBM binding z-score [10]: 3.91

Source: the supplement of paper PMC6555819
